What all share (assay): PBM binding z-score (relative to random genomic background probes); higher = stronger binding; sequences stand for … in GC…GCGATTGACAGCGTAGAATGAAGG
The test system of assay [1] is FXR:RXRa (NR concentration 270 nM, RXRa partner concentration 90 nM). The method, boiled down: (§1)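 Binding z-scores take random background probes as their reference. They come from custom Agilent 4×180K protein-binding microarrays incubated 1 h with ligand-free nuclear receptor dimers, with antibodies against each partner (one per run) detecting binding. Scanned fluorescence was regression-normalized.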

Assay [2] concerns LXRa:RXRa (NR concentration 270 nM, RXRa partner concentration 90 nM). The method, boiled down: as §1
The subject of assay [3] is LXRa homodimer (NR concentration 270 nM). In outline:
as §1

For assay [4], the system named is LXRb:RXRa (NR concentration 270 nM, RXRa partner concentration 90 nM). In outline: as §1
Assay [5] deals with LXRb homodimer (NR concentration 270 nM). In outline: as §1
In assay [6] the test system is PPARa:RXRa (NR concentration 270 nM, RXRa partner concentration 90 nM). In outline:
as §1

Assay [7] has as its system PPARg:RXRa (NR concentration 180 nM, RXRa partner concentration 90 nM). The method, boiled down: as §1
The test system of assay [8] is PPARg:RXRa 270nM:90nM, anti-RXR (NR concentration 270 nM, RXRa partner concentration 90 nM). In outline:
as §1

In assay [9] the test system is PPARg:RXRa 30nM:10nM, anti-RXR (NR concentration 30 nM, RXRa partner concentration 10 nM). The method, boiled down:
as §1

The test system of assay [10] is PPARg:RXRa 90nM:30nM, anti-RXR (NR concentration 90 nM, RXRa partner concentration 30 nM). The method, boiled down: as §1

For the sequence AATACATGGTCACTAGGCCAGAGTAGGTACGAAT, the PBM binding z-score in [1] is -0.31; in [2], -0.00437; in [3], -0.0579; in assay [4], -0.301; in assay [5], -0.193; in assay [6], 0.587. The PBM binding z-score in [7] was 1.65; in assay [8], 1.15; in assay [9], 0.153; in assay [10], 0.688.

For AGTCAAAGTTCAGGACGAAGTAACGTAAAGCACG, the PBM binding z-score stood at 3.85 in assay [1]; 3.49 in assay [2]; 0.943 in assay [3]; 1.68 in [4]; 0.274 in [5]; 3.3 in assay [6]. The PBM binding z-score in assay [7] is 4.78; in [8], 4.86; in assay [9], 1.78; in [10], 3.86.

For the sequence TATCCAGGGTCAAAGGCCAGAGTACGAATGTCGA, the PBM binding z-score in [1] stood at 7.03; in assay [2] it was 5.91; in [3], 2.02; in [4] it was 5.03; in assay [5], 2.02; in assay [6] it was 6.22. Moreover, the PBM binding z-score amounted to 7.96 in [7], 7.53 in [8], 5.26 in [9] and 6.94 in assay [10].

Turning to AATACAGGGTCACTAGGCCGGAGTAGGTACGAAT, the PBM binding z-score was 5.72 in [1]; 5.1 in [2]; 0.78 in [3]; 3.77 in assay [4]; 1.05 in [5]; 5.36 in assay [6]. For the same sequence, the PBM binding z-score was found to be 6.6 in assay [7], 6.03 in assay [8], 2.5 in [9] and 4.78 in [10].

Take AGAATGATGTTAAGATCAGGGAAACAGAATACAT: the PBM binding z-score in assay [1] was -0.488; in assay [2], -0.548; in assay [3], -0.153; in assay [4], -0.269; in [5], -0.588; in assay [6] it was -0.205. The PBM binding z-score in assay [7] was 0.948; in [8], -0.174; in assay [9] it was 0.282; in assay [10], -0.132.

In the case of GCTAGTTGGTCAGTAAAAGGTCACACACCGGTCG, the PBM binding z-score in [1] was found to be 3.43; in assay [2], 4.13; in [3] it was 4.61; in assay [4], 3.79; in assay [5] it was 0.823; in [6] it was 4.31. The PBM binding z-score in assay [7] was determined as 3.03; in assay [8], 4.23; in [9] it was 2.21; in [10], 4.37.

Turning to TCTCGGAGTACACGAAGGTCAGAGCTTTCCAGAG, the PBM binding z-score is 0.57 in assay [1]; 0.884 in assay [2]; -0.152 in assay [3]; 1.09 in assay [4]; -1.07 in [5]; 1.84 in [6]. In addition, the PBM binding z-score in assay [7] is 0.351; in assay [8] it was 1.35; in assay [9], 1.91; in assay [10], 1.7.

For the sequence CAGACTAGGTCAAGAGGTCAAAGTCCGCTTCCCG, the PBM binding z-score in [1] worked out at 7.03; in assay [2], 6.1; in assay [3], 5.88; in assay [4], 5.69; in assay [5], 1.64; in [6], 6.29. For the same sequence, the PBM binding z-score in [7] was 8.59; in assay [8] it was 7.74; in assay [9], 5.99; in assay [10] it was 7.54.

For the sequence CGTCCAAGGTCAAGGTCCGTGAAAGAGACTCGAA, the PBM binding z-score in assay [1] came out at 7.33; in [2], 5.22; in assay [3], 0.155; in assay [4], 3.84; in assay [5] it was 0.0848; in assay [6] it was 5.79. Besides, the PBM binding z-score was 5.02 in assay [7], 5.3 in assay [8], 1.9 in assay [9] and 3.92 in [10].

As for AGATTGAGGTTAAGATCAGGGAAACAGAATACAT, the PBM binding z-score was found to be 2.48 in assay [1]; 2.1 in [2]; 0.386 in assay [3]; 2.06 in assay [4]; 0.34 in [5]; 3.45 in assay [6]. Further, the PBM binding z-score worked out at 1.96 in [7], 2.19 in assay [8], 0.935 in [9] and 1.82 in assay [10].

TCTTGTAGATCAAGCAGGTTAAGATAGCCTGAGT: the PBM binding z-score in [1] is 0.371; in [2] it was 0.507; in [3], -0.257; in [4] it was 0.188; in assay [5] it was -0.36; in assay [6] it was 0.829. Moreover, the PBM binding z-score in [7] is -0.193; in assay [8], 1.27; in [9], 2.75; in assay [10], 2.18.

Consider ACTTACGGGTCAACGAGGTTAAAGCACGCGTATA, for which the PBM binding z-score in [1] amounted to 7.3; in assay [2], 5.07; in assay [3], 0.882; in assay [4], 4.97; in assay [5], 0.527; in assay [6], 6.09. The PBM binding z-score in assay [7] is 6.14; in assay [8], 5.57; in assay [9], 2.44; in assay [10], 4.29.

As for CCTGACAGGTGAAAGGTAACTCAGTCTGGTACGC, the PBM binding z-score in [1] is 0.803; in assay [2], 0.991; in [3], -0.258; in [4] it was 0.923; in assay [5] it was -0.669; in assay [6] it was 3.38. In addition, the PBM binding z-score in [7] was 5.7; in assay [8], 6.09; in assay [9] it was 4; in assay [10], 5.75.

Values taken from the supplement of paper PMC6555819.
